Test results as given in PubChem BioAssay (NCI).
About 83,000 compounds went through this panel and 20% of them were active in at least one assay; those are over-represented in the sample as a whole.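 A percent growth of 40 corresponds to 60% growth inhibition; 0 means no net growth; -100 means all cells died. Active threshold: below 10.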 Active and inactive are the calls of the source.

System: KM12 colon
Assay: NCI-60 one-dose screen, 48 h (100 = growth as untreated, 0 = no growth, -100 = all killed)
Conditions: 10 µM unless noted
Procedure: Growth inhibition of the KM12 human tumor cell line is measured as a screen for anti-cancer activity. Cells are grown in 96 well plates and exposed to the test compound for 48 hours. Compounds are tested at a single concentration, which is 10^-5 M for most compounds. The reported endpoint is percent growth (GI% or GIPRCNT), where numbers from 0 - 100% represent growth inhibition, and numbers from -100% - 0 represent cell death. For example, a value of 40 represents 60% growth inhibition. A value of 0 means no net growth occurred over the course of the experiment. A value of -40 indicates 40% of cells at the beginning of the experiment died by the end of the experiment. A value of -100 means all cells are dead at the end of the experiment.
NCI-60 Human Tumor Cell Lines Screen was performed using the standard one-dose NCI protocol, which is described in more detail at https://dtp.cancer.gov/discovery_development/nci-60/default.htm.
Compounds with GIPRCNT values below 10 were considered active. Activity score was based on GIPRCNT using the following formula: […]
Score is 0 for GIPRCNT values of 100 or above, 50 for GIPRCNT values of 0, and 100 for GIPRCNT values of -100.

SMILES | growth
CC(=O)Oc1ccc(C)cc1C | 103% (inactive)
O=C(Nc1ccccc1)Nc1ncnc2c1ncn2-c1ccc(Cl)cc1 | 87.1% (inactive)
Cn1cc(C(=O)c2nc(-c3c[nH]c4ccccc34)no2)c2cc(F)ccc21 | 26.7% (inactive)
Cc1ccc(C(=O)c2ccc(CC(=O)N/N=C/c3ccccc3O)n2C)cc1 | 80.4% (inactive)
CN(C)CCNC(=O)c1ccc(-c2nc3ccc4[nH]ncc4c3c3c2C2CCC3C2)cc1 (stereo not given) | 2.75% (active)
COC1=CC(c2ccc[nH]2)=N/C1=C\c1[nH]c(C)c(C(=O)OC(C)C)c1C | -66.3% (active)
CCCCNC(=O)Oc1ccc(/C(=C(/C)Cc2ccc(OC)cc2)c2ccc(OCCN3CCCC3)cc2)cc1 | 55.3% (inactive)
Nc1ncnc2c1C(c1ccc(Br)cc1)c1sc3c(F)cccc3c1O2 (stereo not given) | 91.8% (inactive)
S=c1sc2c(Cl)nc(-c3cccnc3)nc2n1-c1ccccc1 | 46.3% (inactive)
Nc1nc(-c2ccc(Cl)cc2)nc2c1sc(=S)n2-c1ccccc1 | 36% (inactive)
C=CCOC(=O)Nc1cccn([C@H](Cc2ccccc2)C(=O)NCCC(C)C)c1=O | 110% (inactive)
C=CC(=O)N1CCN(c2cccc(Oc3nccc(Nc4nnc(-c5ccc(Br)cc5)s4)n3)c2)CC1 | 43.8% (inactive)
CC1=C([Se]CC(OC(=O)CC[Se]c2ccccc2)C(=O)NC(C)(C)C)C(=O)c2ccccc2C1=O (stereo not given) | -92.3% (active)
CCNCCNc1cc(C2CCCCC2)c(C#N)c2nc3ccccc3n12 | 38.8% (inactive)
Cc1cn(-c2cc(NC(=O)c3cccc(C#Cc4cccc5[nH]nc(N)c45)c3)cc(C(F)(F)F)c2)cn1 | 20.6% (inactive)
CC(C)c1ccc(Cc2cnc(NC(=O)c3cc(Br)cs3)s2)cc1 | 20.7% (inactive)
O=C1NC(=C(Cl)Cl)/C(=N\S(=O)(=O)NCc2ccccc2)N1 | 62.9% (inactive)
COc1c(B(O)O)cccc1-c1nc2c(F)cc3[nH]ncc3c2c2c1CCCC2 | -12.1% (active)
O=C1c2ccc3c4c5ccc(c24)C(=O)N1CCCOCCCCOCCCNCc1ccc(cc1)CNCCCOCCCCOCCCN(C3=O)C5=O | -30.4% (active)
O=c1c2cnn(-c3ccccc3)c2n2c(CN3CCOCC3)nnc2n1-c1ccccc1 | 101% (inactive)

SMILES | growth
O=C(O)CCCN1C(=O)/C(=C/c2cn(-c3ccccc3)nc2-c2ccc([N+](=O)[O-])cc2)SC1=S | 54.1% (inactive)
NNc1nc(-c2cccnc2)nc2c1sc(=S)n2-c1ccccc1 | 102% (inactive)
O=C(CN1C(=O)S/C(=C\C(Cl)=C\c2ccccc2)C1=O)NCCc1ccc(O)cc1 | 5.78% (active)
COc1cc2c(c(OC)c1OC)CCC(c1cccc(C(=O)Nc3cccc(Cl)c3)c1)O2 (stereo not given) | 96.3% (inactive)
Cc1cc(=O)n(C(=O)Nc2ccccc2Cl)c2cc(O)ccc12 | 98.1% (inactive)
NC(=O)c1c(NC(=O)c2ccc3ccccc3c2)sc2c1CCC(=O)C2 | 34.9% (inactive)
Cc1c(O)cc(-c2cnc(Nc3ccccc3)s2)c(O)c1C | 95.9% (inactive)
CCCCCN1C(=O)/C(=c2\sc3n(c2=O)C2C(NN=3)N(CC)C(=O)N2CC)c2ccccc21 (stereo not given) | -52.9% (active)
N#Cc1nc(-c2ccc(Cl)cc2)oc1S(=O)(=O)N1CCN(c2ccc(F)cc2)CC1 | 102% (inactive)
CCCCCCCCCCCCCCCCOCCCOP(=O)(O)C1CCCN(O)C1=O (stereo not given) | 7.79% (active)
COC(=O)c1c(C)c2n(c1C)C(=O)C(c1ccccc1)=C2 | 78.2% (inactive)
CC/C(=C(/c1ccc(Cl)cc1)c1ccc(OCCN2CCCCC2)cc1)c1ccc(OC)cc1 | 39.1% (inactive)
COC(=O)c1nc(-c2ccc(C)cc2)oc1S(=O)(=O)c1cccc(OC)c1 | 93.5% (inactive)
CC(=O)N1N=C(c2ccc(Nc3nc(Nc4ccccc4)nc(Nc4ccccc4)n3)cc2)CC1c1ccccc1 (stereo not given) | 89.6% (inactive)
Clc1ccc2c(c1)C(c1c[nH]c3ccccc13)(c1c[nH]c3ccccc13)CCO2 | 78.2% (inactive)
O=C(O)CCN1C(=O)/C(=C/C(Cl)=C/c2ccccc2)SC1=S | 15.3% (inactive)
COc1ccc2c(c1)CC[C@H](O)/C2=C/c1cc(OC)c(OC)c(OC)c1 | 10.8% (inactive)
O=C(CSc1nnc(-c2cnccn2)n1-c1ccccc1)c1ccc(Cl)cc1 | 94.8% (inactive)
C=C1C(=O)O[C@H]2[C@H]1CC/C(COC(=O)C(=O)c1cn(C)c3ccc(Cl)cc13)=C\CC[C@@]1(C)O[C@@H]21 | -49.7% (active)
N#Cc1c(-c2ccccc2)[nH]c2ncc(-c3ccccc3)n2c1=O | 89.8% (inactive)
